From PubChem BioAssay
ERAP1 HTS inh = human ERAP1 aminopeptidase inhibitors, primary screen, biochemical, single point, plate reader; 0.15% of 340,000 active; inhibition, % at 10.7 µM; recombinant ERAP1, Leu-AMC fluorescence, 60 min;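 active = mean replicate inhibition of at least 30%, or all replicates individually reaching that 30% level; inactive = mean below 30% and not every replicate reaching it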
ARNT-TACC3 inh = disruptors of ARNT/TACC3 protein interaction, primary screen, biochemical, AlphaScreen, single concentration. 0.66% of 390,000 active. AlphaScreen His-ARNT PAS-B/GST-TACC3 binding, luminescence; TACC3 fragment carries E629A point mutation. inhibition, % at 9.99 µM;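 active = mean inhibition of replicates at least 50% and at least half of replicates each reaching 50%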
rRNA inh HTS = reduced GFP signal of wild-type E. coli, primary screen, bacterial rRNA inhibitor project, GFP/RFP fluorescence, OD600, single point. GFP signal change (wild-type ribosome), % (test concentration not listed). E. coli WT GFP vs humanized-ribosome RFP mutants, 24 h; active compounds read low; DMSO median 0, no signal -100. 1.6% of 350,000 active. AID 720706, 2013;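 active = significant combined selectivity score with lowered wild-type GFP, culture density cut under 30%, mutant RFP and density less affected; inactive = any of these conditions unmet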
PvdQ acylase = P. aeruginosa PvdQ acylase inhibitors, primary screen, biochemical, fluorescence, plate reader and imaging, single point | PvdQ acylase [Pseudomonas aeruginosa LESB58] | purified PvdQ acylase | inhibition, % at 10 µM | 0.063% of 340,000 active | AID 488965, 2010; in the data active = inhibition above about 30%, passing the limit was not always enough
CFTR F508del cor = F508del CFTR correction, initial screen, CFBE line, single point | CFBE cells, YFP halide quenching; stimulated with forskolin plus potentiator P3; % fluorescence drop versus neutral controls | 0.36% of 350,000 active | activity (quench increase), % at 7.58 µM;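 active = mean added fluorescence quench of at least 8% versus neutral control, with both replicates also reaching 8%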;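 note: cells transiently co-express mutant CFTR-F508del with the halide-sensitive YFP; corrector assay measuring rescue of mutant channel to the surface after 24 h compound exposure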
ARNT Alpha ctr-1 = AlphaScreen signal interference compounds, dose response, artefact control for ARNT-TACC3 interaction inhibitor project, biochemical, luminescence, cherry-pick | shares compounds with ARNT-TACC3 inh | 50% of 1,200 active | AC50, µM (top dose mostly 68 µM) | His-ARNT PASB-GST AlphaScreen artifact counter-screen;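 active = every separate test run was called active for a drop in luminescence, with AC50 within twice the top valid dose, actives reach about 71 µM in these data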
ARNT Alpha ctr-2 = AlphaScreen signal interference by compounds, dose response, artefact control for ARNT/TACC3 disruptor project, biochemical, dual-tagged ARNT, dry powder. shares compounds with ARNT-TACC3 inh. Dual-tagged His-ARNT PASB-GST AlphaScreen artifact counter-screen. AC50, µM. 70% of 45 active. AID 720564, 2013;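 active = luminescence drop, with half-maximal potency fitted within twice the sample's top valid dose, cut at about 70 µM in these data; inactive = the rest, including signal moving the wrong way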
A number is an active result; 0 = inactive; - = not tested or not shown; + = active, no number. Sampled rows, rich in hits. Any-hit rate of the full collection: about 2.1%.

SMILES	ERAP1 HTS inh	ARNT-TACC3 inh	rRNA inh HTS	PvdQ acylase	CFTR F508del cor	ARNT Alpha ctr-1	others
CO[C@H]1CC[C@H]2CCOc3ccc(C#N)cc3C(=O)N(C)C[C@@H](C)C(=O)N(C)C[C@@H]1O2	0	0	0	-	-	-
C[C@H]1CN(C)C(=O)c2cc(N(C)C)ccc2O[C@@H]1CN(C)C(=O)OC(C)(C)C	-	-	0	-	-	-
CC(C)NC(=O)Nc1cccc2c1O[C@H](CN(C)C(=O)Nc1ccc(C(F)(F)F)cc1)[C@@H](C)CN([C@@H](C)CO)C2=O	0	+	0	-	0	0
Cc1ccccc1NC(=O)CSc1ccc(-c2ccccn2)nn1	0	61.1	0	0	0	35.1µM
O=C(NCC[C@H]1CC[C@H](NS(=O)(=O)c2cccc(Cl)c2)[C@H](CO)O1)c1cnccn1	0	0	0	-	0	-
Cc1ccc(N2CC(c3nc4ccccc4n3C)CC2=O)cc1C (stereo not given)	0	0	0	0	0	-
O=C(c1ccccn1)N1CC[C@@H]2[C@H]1c1cc(Br)ccc1N[C@@H]2CO	0	68.6	0	-	0	53.3µM
CNC[C@@H]1Oc2c(NS(=O)(=O)c3cccs3)cccc2C(=O)N([C@@H](C)CO)C[C@H]1C	0	+	0	-	0	0
O=C(CSc1ccc(-c2ccccn2)nn1)Nc1cccc(F)c1	0	74.0	0	0	0	12.2µM
C[C@@H]1CN([C@H](C)CO)C(=O)c2cc(NS(C)(=O)=O)ccc2O[C@@H]1CN(C)S(=O)(=O)c1ccc(F)cc1	0	+	0	-	0	0
CCCC(=O)Nc1ccc2c(c1)C(=O)N(C)C[C@@H](OC)[C@H](C)CN(C(=O)CC1CC1)[C@H](C)CO2	0	0	-	-	0	-
COc1ccc(CNc2nc(-c3ccccn3)nnc2-c2ccccc2)cc1	-	-	-	-	-	1.71µM
CCc1nnc(NC(=O)CSc2nc(-c3ccccc3)c(-c3ccccc3)o2)s1	0	0	0	0	-	-
O=C(C1CCC1)N1CC(=O)N2[C@H](CO)[C@H](c3ccc(-c4cccnc4)cc3)[C@@H]2C1	0	-	0	-	0	-
Cc1c(C(=O)NC2CCN(Cc3ccccc3)C2)oc2ccc(Br)cc12 (stereo not given)	0	0	0	0	0	-
CC(=O)c1cccc(NC(=O)CSc2ccc(-c3cccnc3)nn2)c1	0	0	0	0	0	-
COc1ccc(NC(=O)N(C)C[C@H]2OCCCC[C@H](C)Oc3ccc(NC(=O)Cc4ccccc4)cc3C(=O)N([C@H](C)CO)C[C@H]2C)cc1	0	0	0	-	0	-
CN1C(=O)c2cc(NC(=O)C3CCCC3)ccc2OC[C@H]2O[C@@H](CC(=O)NCc3ccccc3F)CC[C@H]21	0	-	0	-	0	-
CC(C)(C)CCNc1nc(-c2ccccn2)nnc1-c1ccccc1	-	-	-	-	-	2.2µM
O=C(NC1Cc2ccccc2C1)[C@H]1N[C@H]2c3cccc(=O)n3C[C@H]2[C@@H]1CO	0	+	0	-	-	0
Cc1ccc2[nH]c3c(c2c1)CCCC3NCCO (stereo not given)	0	43.1	0	0	0	0
Brc1ccc(-c2csc(-c3c[nH]c4ccccc34)n2)cc1	-	0	-	0	-	-
Cc1cccc(C)c1Nc1c(-c2ccccn2)nc2ccccn12	0	65	0	0	0	18µM
C[C@@H](NC(=O)C[C@@H]1C[C@H]2c3cc(NS(=O)(=O)c4ccc(F)cc4)ccc3O[C@H]2[C@@H](CO)O1)c1ccccc1	0	0	0	-	0	-
O=C(NC[C@@H]1[C@H](c2ccccc2)[C@H](CO)N1Cc1ccccn1)C1CCC1	-	59.9	0	-	0	0
SMILES	ERAP1 HTS inh	ARNT-TACC3 inh	rRNA inh HTS	PvdQ acylase	CFTR F508del cor	ARNT Alpha ctr-1	others
O=C(CCC(=O)c1cccs1)OCc1nnc(-c2ccccc2)o1	-	33	-	0	-	0
O=C(CCc1ccccc1)Nc1nnc(-c2ccccn2)o1	0	52	0	0	-	0
Cc1ccc(OCC(=O)Nc2nc(-c3ccccn3)cs2)c(C)c1	0	0	0	0	0	-
C[C@@H]1CCCCO[C@@H](CN(C)S(=O)(=O)c2cccs2)[C@@H](C)CN([C@@H](C)CO)C(=O)c2cc(NS(=O)(=O)c3ccccc3)ccc2O1	0	0	0	-	0	-
O=C(Nc1nc(-c2ccccn2)cs1)c1ccc([N+](=O)[O-])o1	0	61	0	0	0	17µM
Cc1[nH]c2ccccc2c1/C=N/NC(=O)CNC(=O)c1cccs1	0	0	-	0	0	-
O=C(CSc1nc2[nH]ncc2c(=O)[nH]1)Nc1nccs1	0	-	0	-	0	-
C[C@H](CO)N1C[C@H](C)[C@H](CN(C)CC2CCCCC2)Oc2ccc(NC(=O)Nc3ccc4c(c3)OCO4)cc2C1=O	0	-	0	-	0	-
Cc1[nH]c2ccccc2c1CCNC(=O)c1c(N)no[n+]1[O-]	0	0	-21	0	0	-
Cc1cc(C)n2c(Nc3c(C)cccc3C)c(-c3ccccn3)nc2n1	0	-	0	-	0	-
COCC(=O)Nc1ccc2c(c1)OC[C@@H](C)N(Cc1ccncc1)C[C@@H](C)[C@@H](OC)CN(C)C2=O	0	0	0	-	0	-
Cc1ccccc1CNc1nc(-c2ccccn2)nnc1-c1ccccc1	-	-	-	-	-	3.05µM
C/C(=N\NC(=O)C(C)Oc1ccc([N+](=O)[O-])cc1)c1ccccn1 (stereo not given)	-	54	-	0	-	34µM
C[C@@H](NC(=O)[C@H]1[C@H](CO)[C@H]2Cn3c(ccc(C4=CCCC4)c3=O)[C@H]2N1C)c1ccccc1	0	0	0	-	0	-
Cc1ccc(/C=N/Nc2cn[nH]c(=O)n2)o1	0	57.0	0	0	0	0
Cc1ccsc1C(=O)OCC(=O)Nc1nnc(-c2ccccc2)o1	0	56.7	0	0	0	64.3µM
O=S1(=O)N=C(N/N=C/c2ccccn2)c2ccccc21	-	59	-	0	-	24µM
COc1cccc(C(=O)/C=C/Nc2ccc(S(=O)(=O)Nc3ncccn3)cc2)c1	0	0	0	0	-	-
N[C@@H]1CC[C@H](CCn2cc(-c3ccccn3)nn2)O[C@H]1CO	0	74.6	0	-	0	6.56µM
O=C(COC(=O)c1ccc(Cl)nc1)Nc1nnc(-c2ccccc2)o1	0	79.5	0	0	0	0
O=C(N[C@@H]1CC[C@H](CCn2cc(-c3ccccn3)nn2)O[C@H]1CO)c1cccnc1	0	83.8	0	-	0	44.2µM
CC1S/C(=N/N=C/c2ccco2)N(Cc2ccc(F)cc2)C1=O (stereo not given)	0	0	0	0	0	-
